Data taken from the supplement of paper PMC3334620.
The full ranking holds about 33,000 sequences; the median of “E-score (-0.5 to 0.5)” is about -0.043, and the highest 2% start at about 0.37. Only a selection was taken, and the highest values are over-represented in it overall.

target: T1, Upc2 (UniProt Q12151); experiment: PBM E-score (8-mer binding enrichment) (E-score (-0.5 to 0.5)); higher = stronger / more preferred TF binding; details: protein concentration: 200 nM; construct: GST-full length
T1 sequence: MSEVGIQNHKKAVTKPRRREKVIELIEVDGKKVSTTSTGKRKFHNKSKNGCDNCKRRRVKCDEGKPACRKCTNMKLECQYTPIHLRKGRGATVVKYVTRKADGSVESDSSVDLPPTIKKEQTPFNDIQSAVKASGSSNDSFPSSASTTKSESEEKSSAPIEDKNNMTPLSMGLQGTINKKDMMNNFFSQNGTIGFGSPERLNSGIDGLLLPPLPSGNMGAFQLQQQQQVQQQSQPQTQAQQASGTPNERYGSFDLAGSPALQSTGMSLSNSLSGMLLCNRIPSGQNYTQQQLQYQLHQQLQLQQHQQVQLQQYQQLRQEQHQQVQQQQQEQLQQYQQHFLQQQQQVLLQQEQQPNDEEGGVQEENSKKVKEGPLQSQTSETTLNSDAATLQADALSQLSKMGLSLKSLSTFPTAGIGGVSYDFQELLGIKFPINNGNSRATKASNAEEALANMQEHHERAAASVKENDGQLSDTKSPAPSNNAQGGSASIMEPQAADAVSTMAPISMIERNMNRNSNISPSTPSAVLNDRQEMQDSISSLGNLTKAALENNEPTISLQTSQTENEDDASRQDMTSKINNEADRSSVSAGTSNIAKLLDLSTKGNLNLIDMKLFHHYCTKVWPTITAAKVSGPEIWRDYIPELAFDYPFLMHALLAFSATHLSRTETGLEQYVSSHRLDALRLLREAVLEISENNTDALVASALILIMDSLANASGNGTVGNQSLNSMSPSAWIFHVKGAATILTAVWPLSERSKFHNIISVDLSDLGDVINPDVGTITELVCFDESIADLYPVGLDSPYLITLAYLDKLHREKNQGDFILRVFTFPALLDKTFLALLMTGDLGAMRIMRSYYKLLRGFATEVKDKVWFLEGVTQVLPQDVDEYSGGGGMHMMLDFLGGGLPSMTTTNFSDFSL
Experimental: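 Universal 'all 10-mer' protein binding microarrays (Agilent AMADID 015681) probed with GST-tagged S. cerevisiae TFs (full-length or DBD) made by in vitro transcription/translation (PURExpress), about 100-200 nM. Bound TF was detected with fluorescent anti-GST. Each ungapped 8-mer (which stands for itself and its reverse complement) is scored by the PBM enrichment score (E-score), a modified Wilcoxon-Mann-Whitney statistic from -0.5 to +0.5, computed with the Universal PBM Analysis Suite. Scale: above 0.35 generally sequence-specific binding.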

Sequence	PBM E-score
TGGCGTAA	0.0743
ACGCACGT	0.144
AGTGCCAT	-0.133
CGACCGTA	0.373
TCCGCGCA	-0.0128
GCGTTTTA	0.206
CCTCAGCA	-0.21
CCGTAACA	0.22
GTTTCGGA	0.219
CGCTTACC	0.301
AAACGATT	0.449
CAGATACC	-0.184
ACAGAGCG	-0.0821
ATGAACGA	0.459
ATCGTATC	0.426
CGCATAGA	0.158
AGACGACC	0.132
AATAAGTA	0.0339
CAAACCGG	-0.0596
CCTATACG	0.487
CATACGCG	0.313
GCGTACGC	0.281
CGTATAAA	0.477
AGAACGAA	0.376
CGTTTATC	0.425

Sequence	PBM E-score
AGTCTCTA	-0.0101
GCACGTTA	0.182
GCGAAAAA	0.148
ACTGTACA	0.133
TCACGAGA	0.0145
CGAACGTC	0.135
GAGAGTAC	0.0133
CACGTATC	0.132
CGTTCAAC	0.382
AACTCCAC	0.00868
CGTGCTTC	0.014
GCTCTCAC	-0.32
AGTTTAAC	0.174
ATCTGGTA	0.044
TCACGTAA	0.0344
CTGGTCAA	-0.17
GTGACCAC	-0.283
ACGTCTTC	0.0586
CAGAACGG	0.139
CTCGTACC	0.481
GTCGCTTA	0.396
AATCGATT	0.128
ACCCTCTG	-0.236
CATCGTCA	-0.163
CCCTCGGA	0.195

Sequence	PBM E-score
GTGAGAAC	-0.188
GTTGTGAA	0.00742
GCTAACGA	0.304
AACAGTTA	-0.135
ATACGGGA	0.382
ATATCGTC	0.0922
AACGAGCT	0.438
AGTACCAA	-0.0772
ACAATATC	0.125
ACCGTACT	0.214
CGACGAGC	0.0758
ACAAATCT	0.0248
TCTCGTCA	-0.0265
CATCATTA	-0.0416
GCCGTAGC	0.0955
AAGATCAT	0.0203
ACGCACTC	0.151
AAACGACC	0.458
ACGAGGCG	0.4
ACACTCAT	-0.233
CACGATGC	0.0841
AAGATGGG	-0.219
CCCCAAGG	-0.378
CCGGGCAC	-0.214
GGAACGAC	0.453

Sequence	PBM E-score
ATACGGCA	0.422
CTCCTATA	-0.0688
CTGAACGC	0.121
AGTACGAA	0.384
AAACGGCC	0.359
CCTCGTAC	0.477
GAACCATA	-0.072
ACATCGTA	0.425
AAGATTGA	-0.156
CCGAAGAA	-0.127
CACGAATG	0.0101
CAAACGAA	0.467
CAGAGACA	-0.356
CGTAACCA	0.223
CACGAGGA	0.0675
CCGCAGCA	-0.267
CCTGAAGC	-0.175
GCCACAGA	-0.149
ATATATAC	0.265
GTGGGTCA	-0.327
AACGTATT	0.212
CACGAAAG	-0.0189
CCTTATAA	0.0883
GTATAGCA	0.377
GGTACCAC	-0.18

Sequence	PBM E-score
AACTGTGT	-0.137
GAACGATC	0.429
CATCGTCC	-0.0591
ACACGACA	0.221
CACGATCA	-0.0545
CCCCATAC	0.174
CTGGTACA	-0.0228
CACGAATA	0.175
ACACACTC	-0.042
CTATCGAA	-0.056
ACGGTGGG	0.134
GATTCGTA	0.438
AGTCGTCC	-0.111
ATACGGCC	0.416
CTCATACC	0.051
CTTTACGA	0.471
CCATCGAA	-0.132
CGGAAGTA	0.0369
GTGCCAAC	-0.0672
AAACCGTC	-0.0199
ATGTTAGG	-0.00946
ATTACGTG	-0.118
CAACCTCA	-0.0655
AAAACTAC	0.137
GGATCGTA	0.422

Sequence	PBM E-score
GCTAGTGA	-0.115
GCAATTAC	-0.0538
ACATACGA	0.476
ATTCGTTC	0.428
GTGAACTA	0.142
ACCATACG	0.399
ACGTACCA	0.255
AGCGTATA	0.444
ATTGCTGG	-0.0945
TAATCGGA	0.155
GATCGTGC	0.0519
ACATGCGA	0.128
GAAACGAA	0.41
GGTTCAAC	0.0526
AAGGTGGC	-0.0337
ATTCGTGC	-0.094
ACTGTCCA	-0.0712
CAACGGGG	-0.0318
AAGCTTGG	0.127
GACGAGCA	0.00509
CCACCGTC	-0.227
CCTGCCAA	-0.0976
AAACGGGG	0.398
CAGCATAA	-0.0242
ACGACAGG	0.359

Sequence	PBM E-score
ATATACGA	0.492
CACGACTC	0.0449
AGCCGTAG	-0.0316
CACCATGC	-0.295
CCGATACG	0.392
CTCGTAAA	0.482
TGTACACA	0.0892
CGGATTTA	0.0862
AGCGAGCG	0.281
ATCCCCTC	-0.0985
CTGCTACC	-0.161
GCGAGGCA	0.195
AATCCAGG	0.0108
GATAGAAA	0.0471
GCTGTGTA	0.00184
CTTTCGTC	-0.043
GATCGATC	-0.03
ACGAGCTC	0.404
GACGTATC	0.156
ACGAGACC	0.347
CGTACAGC	0.446
GGTATGGA	-0.146
GCGTTTGA	0.151
